# Shown are actives, neighbours in structure and some others; about 27% of the full set was active somewhere.
# CYP2C9 inh = inhibitors of human CYP2C9. P11712. 96,000 tested, 20% active. inhibition, % at 5 µM. CYP2C9 Supersomes, luciferin-H conversion, luminescence. AID 777;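 active = blocking of liver enzyme CYP2C9 beyond about 50% at 5 µM, limit read from the data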
# CYP2C19 act = increases human CYP2C19 enzyme activity | P33261 | recombinant CYP2C19, luciferin-H EGE luminescence; active compounds read high; 0 = fully inhibited enzyme, 1 = untreated enzyme | activation factor at 5 µM | 96,000 tested, under 10 active | AID 1025;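 active = activation factor of at least 2 at 5 µM in the primary screen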;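 note: 0 = wells with 2.5 mM tranylcypromine and 1 = vehicle-only wells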
# CYP2C19 inhib = human CYP2C19 inhibition. P33261. CYP2C19 Supersomes, luciferin-H EGE luminescence, 30 min. inhibition, % at 5 µM. 96,000 tested, 21% active;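 active = CYP2C19 inhibition above a set limit at 5 µM in the primary screen, cut at about 50% in these data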;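 note: plate controls were negative control wells for no effect and 2.5 mM tranylcypromine positive control for full effect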
# CYP2C9 activ = activators of human CYP2C9; AID 1024; 96,000 tested, 1.4% active; recombinant CYP2C9, luciferin-H conversion, luminescence; active compounds read high; factor 1 = untreated enzyme, 0 = blocked; activation factor at 5 µM; P11712;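 active = activation factor of 2 or more for CYP2C9 at a 5 µM dose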;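 note: 0 = sulfaphenazole-blocked wells and 1 = vehicle-only wells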
# sEH inhibitor = inhibitors of human soluble epoxide hydrolase; P34913; recombinant human sEH enzymatic activity assay; inhibition, % at 2 µM; 91,000 tested, 0.34% active; AID 707; in the data active = inhibition above about 80%
# Target sequence (P34913 whole entry, looked up): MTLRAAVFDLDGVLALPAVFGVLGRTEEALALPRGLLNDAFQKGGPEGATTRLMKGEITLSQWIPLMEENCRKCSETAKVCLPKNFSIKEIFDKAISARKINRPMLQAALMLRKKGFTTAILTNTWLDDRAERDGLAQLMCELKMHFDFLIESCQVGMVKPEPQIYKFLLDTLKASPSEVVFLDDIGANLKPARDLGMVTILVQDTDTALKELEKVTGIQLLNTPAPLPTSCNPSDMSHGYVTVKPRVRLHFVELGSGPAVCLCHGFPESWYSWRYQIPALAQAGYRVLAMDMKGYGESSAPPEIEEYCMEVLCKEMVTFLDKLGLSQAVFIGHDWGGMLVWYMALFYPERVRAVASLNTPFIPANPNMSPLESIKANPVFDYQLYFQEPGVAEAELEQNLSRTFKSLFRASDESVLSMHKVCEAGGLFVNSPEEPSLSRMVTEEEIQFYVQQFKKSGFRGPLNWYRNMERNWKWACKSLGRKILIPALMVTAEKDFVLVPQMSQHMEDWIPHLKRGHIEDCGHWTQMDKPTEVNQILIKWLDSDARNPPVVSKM
# sEH act = increases human soluble epoxide hydrolase activity. activation, % at 2 µM. P34913. purified human sEH enzymatic activity, activator screen. 91,000 tested, 0.04% active; in the data active = activation above about 37%
# * marks the source's active call; other numbers are inactive results; / = no result shown.
SMILES,CYP2C9 inh,CYP2C19 act,CYP2C19 inhib,CYP2C9 activ,sEH inhibitor,sEH act
CC1CCCCN1C(=O)CSc1nc2ccccc2n1CC(=O)N1CCc2ccccc21 (stereo unspecified),98.8*,0.2,82.2*,0,/,/
CCN(CC)S(=O)(=O)c1ccc(NC(=O)COC(=O)c2ccc(-n3nc(C)cc3C)cc2)cc1,70.8*,0.2,84.8*,0.3,45.2,-44.2
COc1ccc(OC)c(C(=O)CSc2nc3ccccc3n2CC(=O)NC(C)(C)C)c1,87.2*,0.7,26.1,0.1,-2.8,1.0
Cc1cc(NC(=O)C2C3C(=O)N(CC4CCCO4)C(C(=O)NCc4ccccc4)C34C=CC2(C)O4)no1 (stereo unspecified),/,/,/,/,2.5,-1.1
CC(C)NC(=O)NC(=O)CSc1nncn1C,-3.6,1.1,-7.5,1,7.4,-5.7
CC(/C=C/c1ccccc1)=N\NC(N)=S,13.6,0.8,18.7,0.9,-13.9,16.5
COc1ccc(NC(=O)C2CCCO2)cc1 (stereo unspecified),/,/,/,/,2.7,-2.8
CCC(C)Nc1nc(CN2CCOCC2)nc2sc3c(c12)CCC3 (stereo unspecified),30.9,0.9,8.9,0.7,4.2,-5.8
COc1cc2c(cc1OC)C(c1ccc3c(c1)OCO3)C1=C(CC(C)(C)CC1=O)N2 (stereo unspecified),-2.2,1,-0.1,1,-7.3,7.3
CC(C)NS(=O)(=O)c1ccc(CCC(=O)O)cc1,-9.1,0.9,8.7,1.1,-3.5,3.8
CCOC(=O)c1c(-c2ccc(OC)cc2)csc1NC(=O)CNCc1ccco1,69.5*,0.5,53.3*,0.3,7.8,-5.3
COc1ccc(CC2C(=O)OC(C)(C)OC2=O)cc1,9.5,1,1.0,0.9,1.0,2.4
Oc1ccc(-n2cnnn2)cc1,-40.9,1.1,-10.4,1.4,-6.3,5.5
CCn1ncc(/C=C/C(=O)Nc2c(C)nn(Cc3ccc(Cl)cc3Cl)c2C)c1C,16.1,1.1,-8.1,0.8,7.9,-5.5
CCc1ccc2c(c1)cc(CN(C(=S)Nc1ccc(Cl)cc1)C1CC1)c1nnnn12,78.5*,0.9,7.8,0.2,/,/
CC1(C)SC(=S)N(/N=C/c2ccc(O)cc2)C1N(O)C(=O)Nc1ccc([N+](=O)[O-])cc1 (stereo unspecified),66.1*,0.7,26.6,0.3,3.9,-3.0
CCOc1ccc(OCC)c(NC(=O)CN(c2ccc(C)cc2)S(=O)(=O)c2c(C)noc2C)c1,91.7*,0.6,41.8,0.1,0.0,-0.5
CCCOc1ccc(/C(O)=C2\C(=O)C(=O)N(CCCOC)C23C(=O)N(C)c2ccccc23)cc1 (stereo unspecified),-11.8,1,-2.2,1.1,/,/
CCN(CC)C1CCCCC1NS(=O)(=O)c1ccc(Cl)cc1 (stereo unspecified),4.9,0.9,5.7,1,8.4,-8.7
O=C(COc1cccc2ccccc12)N1c2ccccc2CCc2ccccc21,84.0*,0.2,76.5*,0.2,1.4,-3.4
Cc1cc(C)n(CCCNC(=O)c2ccc(S(=O)(=O)NCc3ccco3)cc2)n1,50.2*,0.9,10.4,0.5,1.8,-1.7
CCN(CCCNC(=O)CCCCn1c(=O)[nH]c2ccccc2c1=O)c1ccccc1,67.8*,0.4,62.2*,0.3,80.5*,-80.3
COc1ccc2c(c1)C(=O)N(c1ccccc1)C(=O)C2,6.9,0.8,19.3,0.9,-3.5,6.5
Cc1cc(C)nc(Sc2c(F)c(F)c(C(F)(F)F)c(F)c2F)n1,-4.5,1,-2.5,1,/,/
O=c1cnc2ccccc2n1CC1CCCCC1,32.4,0,95.8*,0.7,-9.0,10.9
SMILES,CYP2C9 inh,CYP2C19 act,CYP2C19 inhib,CYP2C9 activ,sEH inhibitor,sEH act
O=c1c2[nH]c3ccccc3c2ncn1CCN1CCCCC1,-6.5,0.9,14.9,1.1,6.0,-6.3
COc1ccc(C(=S)N2CCCC2)cc1C,-42.0,0.1,91.0*,1.4,1.4,-4.5
COC(=O)COc1ccc(S(=O)(=O)NCCC2=CCCCC2)cc1,68.6*,0,95.2*,0.3,9.9,-5.1
CCOC(=O)c1sc(NC(=O)CSc2ncn[nH]2)c(C#N)c1C,81.8*,0.2,79.3*,0.2,1.1,1.6
CC(C)CCNC(=O)C1CCN(C(=O)N(C)C)CC1,-12.5,0.9,6.5,1.1,3.3,-1.7
CCOc1cc(C2NC(=O)NC(C)=C2C(=O)NCc2ccccc2)c(Cl)cc1O (stereo unspecified),9.6,0.9,8.7,0.9,-6.5,4.0
O=[N+]([O-])c1ccc(N2N=C(c3ccco3)CC2c2ccccc2)cc1 (stereo unspecified),78.1*,0.8,21.8,0.2,2.5,1.6
Cc1ccc2[nH]c(=O)c(CN(Cc3cccnc3)Cc3nnnn3CCN3CCOCC3)cc2c1,16.1,0.7,27.2,0.8,-10.8,9.8
Cc1ccc(-c2noc(COc3ccc4c(c3)OCO4)n2)cc1,/,/,/,/,19.0,-17.0
